Screens from PubChem.
Sampled rows, rich in hits. Any-hit rate of the full collection: about 2.3%.
POLK inh: DNA polymerase kappa (human) inhibition | Q9UBT6 | purified Pol kappa, fluorescent DNA synthesis assay, 10 min | Potency, µM (series often up to 107 µM), for the others: top-dose activity, negative = inhibition, actives largely listed as inhibitors | 400,000 tested, 0.53% active | AID 588579; note: % is set by controls: 0 for no effect and ±100 for the full control effect
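10 nM Pol kappa was preincubated with compounds for 15 min at room temperature. Reaction started with 50 nM (final) substrate. Fluorescence read kinetically at 0 and 10 min.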
Pol beta inh: inhibitors of human DNA polymerase beta | P06746 | Pol beta primer extension/strand displacement, fluorescence kinetic | Potency, µM (doses to about 114 µM), for inactives: at the top dose activity change, negative = inhibition, hits mostly inhibitors | 340,000 tested, 1.3% active | AID 485314; note: % is set by controls: 0 for no effect and ±100 for the full control effect
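Kinetic readout of DNA synthesis with strand displacement by Pol beta. Compound and 10 nM enzyme sit 15 min at room temperature; 50 nM substrate starts the reaction, read immediately and at 10 min.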
WRN inhibitor: WRN helicase (human) inhibition. Q14191. WRN helicase unwinding, fluorescent forked duplex, kinetic. Potency, µM (doses to about 114 µM), for inactives: at the highest dose activity change, negative = inhibition, usual class: inhibitors. 360,000 tested, 0.46% active. AID 651768; note: % is set by controls: 0 for no effect and ±100 for the full control effect; nearly all actives have a fitted effect of over 55% in size
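Fluorescence dequenching readout, ex 525 nm/em 598 nm, kinetic mode: forked duplex DNA (100 nM final) with adjacent fluorophore and quencher unwound by WRN (20 nM final) with 2 mM ATP. Compound preincubation 15 min, room temperature.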
POLH inh: DNA polymerase eta (human) inhibition; Q9Y253; recombinant Pol eta, fluorescent DNA replication assay; Potency, µM (doses to about 114 µM), for the others: top-dose activity change, negative = inhibition, actives largely listed as inhibitors; 390,000 tested, 1.2% active; note: % is set by controls: 0 for no effect and ±100 for the full control effect
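Pol eta at 10 nM preincubated with compounds 15 min at room temperature; reaction started with fluorescent substrate (50 nM final) and read kinetically at 0 and 10 min.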
Pol iota inh: blocks human DNA polymerase iota activity; Q9UNA4; Pol iota fluorescent replication assay, 10 min; Potency, µM (titrated, usually from 115 µM), for the others: top-dose activity, negative = inhibition, actives largely listed as inhibitors; 390,000 tested, 1% active
Target sequence (Q9UNA4 whole entry, looked up): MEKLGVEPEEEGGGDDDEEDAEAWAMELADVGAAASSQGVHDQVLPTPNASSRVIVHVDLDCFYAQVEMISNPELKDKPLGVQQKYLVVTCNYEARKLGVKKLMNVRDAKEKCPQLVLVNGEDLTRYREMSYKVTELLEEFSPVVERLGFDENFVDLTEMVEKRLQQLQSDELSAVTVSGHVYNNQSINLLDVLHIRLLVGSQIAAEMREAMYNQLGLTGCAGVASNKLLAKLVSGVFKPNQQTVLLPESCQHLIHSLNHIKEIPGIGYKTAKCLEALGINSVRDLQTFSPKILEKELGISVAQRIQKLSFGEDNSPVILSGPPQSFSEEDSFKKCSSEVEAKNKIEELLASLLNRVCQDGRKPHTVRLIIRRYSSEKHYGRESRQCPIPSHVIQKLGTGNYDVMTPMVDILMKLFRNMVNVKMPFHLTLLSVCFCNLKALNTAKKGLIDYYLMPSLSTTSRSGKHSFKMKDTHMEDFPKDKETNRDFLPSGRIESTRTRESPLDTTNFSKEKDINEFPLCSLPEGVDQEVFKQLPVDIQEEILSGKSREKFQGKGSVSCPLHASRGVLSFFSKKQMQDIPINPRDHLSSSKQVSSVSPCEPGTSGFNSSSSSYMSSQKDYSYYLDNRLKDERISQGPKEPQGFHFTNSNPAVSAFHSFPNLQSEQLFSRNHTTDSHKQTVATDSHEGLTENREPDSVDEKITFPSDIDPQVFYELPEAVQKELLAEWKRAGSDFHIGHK
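Fluorescent replication assay read twice, at 0 min and 10 min after adding 50 nM (final) substrate. Enzyme (10 nM) and compounds were first incubated 15 min at room temperature; enzyme-free buffer wells were negative controls.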
* = called active by the depositor; ? = inconclusive; / = not tested or not shown; ! = repeats disagree; [ ] = another dose, or the depositor's remark. Calls come from the whole dose curve; as a rule, active = well fitted curve in the direction sought with a large enough effect; inconclusive = small, poorly fitted or top-dose-only effect, or another doubt; inactive = no such curve, though single readings can be large; an effect the other way counts as inactive or inconclusive. Potency is the fitted concentration of half-maximal effect.

SMILES	POLK inh	Pol beta inh	WRN inhibitor	POLH inh	Pol iota inh
CCOC(=O)/C(C#N)=C\c1ccco1	-20%	40µM*	-16%	-8%	?
C#CCOCCOCCOCCNc1nc(N2CCN(C(=O)Cn3cc(CCCCN)nn3)CC2)nc(N2CCN(C(=O)Cn3cc(CCCN=C(N)N)nn3)CC2)n1	?	/	1%	4%	35µM*
Cc1cc(C)cc(N2CC(O)=C(c3nc4ccccc4c(=O)[nH]3)C2=N)c1	?	-27%	50µM*	?	?
CC(O)(c1ccccc1)c1nc(-c2ccccc2)cs1 (stereo unspecified)	/	/	-5%	/	/
O=C(O)C1CC(c2ccc(F)cc2)=NO1 (stereo unspecified)	-11%	7.9µM*	-6%	-2%	-3%
Cc1cccc(C(=O)OCC(=O)Nc2nccs2)c1	-7%	15%	-1%	-17%	8%
COc1cccc(CN2c3ccc(Br)cc3C(=O)CS2(=O)=O)c1	-3%	/	1%	-1%	79µM*!
O=C(/C=C/c1ccccc1)c1cc(Br)ccc(=O)c1O	40µM*	?	?	?	3.2µM*
COc1ccccc1/C=C/c1cnccn1	2%	/	/	/	-4%
COc1ccc(NCc2ccc([N+](=O)[O-])s2)cc1	-27%	22µM*	-13%	-7%	-11%
O=C(COC(=O)c1ccccc1C(=O)c1ccccc1)Nc1cccc([N+](=O)[O-])c1	-10%[60.1 µM]	3%	-15%	-17%	-20%
Cc1ccc(/C=C/c2nc3ccccc3n2S(=O)(=O)c2cccc(Cl)c2)cc1	-5%[60.1 µM]	-12%	/	-8%	-28%
C[N+]1(CC(=O)c2ccc(I)cc2)CCOCC1	-2%	/	/	/	1%
Oc1cccc(Nc2ccccc2)c1	1%	/	-1%	-11%	-9%
Cc1cc(N/N=C/c2ccc(N(C)C)cc2)c2ccccc2n1	-8%	-2%	-2%	?	3%
O=C(CSCc1ccc(Cl)cc1)N/N=C/c1ccc(OCC(=O)Nc2ccccc2)cc1	0%	79µM*	-12%	-16%	?
Cc1ccc(-c2cc(C(=O)Nc3nccs3)c3ccccc3n2)c(C)c1	-13%	-2%	-13%	-23%	4%
Cc1ccc(Nc2nc(Nc3ccc(Cl)cc3)nc(N3CCOCC3)n2)cc1	-1%	/	/	/	-17%
COc1ccc(-c2nc3sc(CCNC(=O)C(=O)Nc4ccc(C)c(C)c4)c(C)n3n2)cc1	-16%[60.1 µM]	3%	/	-5%	?
O=C(C1CCCN(S(=O)(=O)c2cccc3nsnc23)C1)N1CCN(c2ccccc2)CC1 (stereo unspecified)	-11%	7%	/	-16%	19%
Cc1cc(C)c(S(=O)(=O)/N=C2/C=C(SCC(=O)O)C(=O)c3ccccc32)cc1C	-14%	?	18µM*	20µM*	6.3µM*
COc1c(/C=C2\SC(=Nc3ccccc3Cl)NC2=O)cccc1[N+](=O)[O-]	-14%	?	-3%[11.6 µM]	?	2%
COc1cccc(NC(=O)c2cc3c(-c4ccc(Cl)cc4)nn(C)c3s2)c1	6%	33%	/	-14%	24%
Cc1cc(NS(=O)(=O)c2ccc(NC(=O)c3ccc(Br)o3)cc2)nc(C)n1	-21%	?	-5%[11.6 µM]	40µM*	?
CC(C)CCNC(=O)c1ccc(Cn2c(=O)c3cccn3c3cccnc32)cc1	-17%	61%	/	-3%	-16%
SMILES	POLK inh	Pol beta inh	WRN inhibitor	POLH inh	Pol iota inh
CCOC(=O)CN1C(=O)S/C(=C\c2ccc(-c3cccc(C(=O)O)c3C)o2)C1=O	-20%	/	-3%[11.6 µM]	?	?
CCOc1cccc(CNc2ccc(O)cc2)c1OCc1ccc(Cl)cc1	-21%	12%	?	50µM*	11µM*
Cc1ccc(NC(=O)Nc2nc3ccc(S(C)(=O)=O)cc3s2)cc1	-3%	/	-6%[11.6 µM]	79µM*	23%
CCSc1nnc(SCC(=O)Nc2cc(C)on2)s1	?	/	-12%	?	45µM*
C=C(C)C(=O)Nc1cccc(C2=NOC3(C2)C[C@@H](C(N)=O)N(C(=O)[C@H]2CCC(=O)N2)C3)c1 (stereo partly specified)	-11%	56µM*	3%	1%	-6%
COc1ccccc1N1CCN(CCn2c(=O)c3c(c4ccccc4n3C)n(C)c2=O)CC1	6%[19.4 µM]	/	/	/	/
Cc1cc(/C=C2\C(=N)N3N=C(S(C)(=O)=O)SC3=NC2=O)c(C)n1Cc1ccccc1	-8%	?	?	35µM*	?
CS(=O)(=O)c1ccc(S(=O)CC(=O)OCc2ccccc2)c([N+](=O)[O-])c1 (stereo unspecified)	-5%	6%	?	-4%	20µM*
CC(=C/c1ccccc1)/C=N/NC(=O)c1ccc2nc[nH]c2c1	0%	32µM*	3%	-4%	13%
CN(C)/C=C/C(=O)/C=C/c1cn(-c2ncc(C(F)(F)F)cc2Cl)c2ccccc12	-21%	25µM*	-11%	-17%	8%
CCc1ccc(-c2csc(NC(=O)C3CC(=O)N(c4ccc5c(c4)OCCO5)C3)n2)cc1 (stereo unspecified)	-29%	?	-28%	-18%	89µM*
CCn1c(/C=C/c2ccc(O)cc2)nc2ccccc2c1=O	-5%	-8%	-31%	-7%	146%
O=C(NN1C(=O)/C(=C/c2ccc(O)c([N+](=O)[O-])c2)SC1=S)c1ccccc1Cl	45µM*	-15%	?	-18%	40µM*
O=C1C(c2ccccc2)=[N+]([O-])c2ccccc21	-25%	/	71µM*	?	8.9µM*
O=S(=O)(c1cccc(Br)c1)N1CCN(c2nc(-c3cccs3)nc3ccccc23)CC1	-22%	/	/	/	-4%
COc1ccc(OC)c(CCNC(=O)CSc2ccsc2[N+](=O)[O-])c1	?	-11%	-22%[57.1 µM]	40µM*	45µM*
O=C(CN1C(=O)CC(c2ccco2)Sc2ccccc21)Nc1ccccc1F (stereo unspecified)	-21%	-18%	?	?	45µM*
Cc1ccc(Cc2cnc(N3C(=N)SC(c4ccccc4)C3=O)s2)cc1 (stereo unspecified)	?	?	?	-9%	?
O=C1/C(=C/c2ccco2)CCc2ccccc21	-6%	?	0%	-21%	30%
